Experiment [1] in a line: qHTS assay to identify small molecule agonists of the constitutive androstane receptor (CAR) signaling pathway - cell viability counter screen (AID 1224836). Note: nearly all actives have a fitted effect of over 45% in size. Note: potency is the fitted concentration of half-maximal effect. The method in brief:
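23 h treatment, 37 C, 5% CO2. Cell line: HepG2 stably expressing hCAR with a CYP2B6-2.2kb construct. Co-treatment: PK11195, 0.75 uM final. Read-out: CellTiter-Fluor fluorescence intensity.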

The nature of experiment [2]: qHTS assay to identify small molecule antagonists of the constitutive androstane receptor (CAR) signaling pathway - cell viability counter screen (AID 1224837). Note: nearly all actives have a fitted effect of over 45% in size. Note: potency is the fitted concentration of half-maximal effect. The method in brief:
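To flag cytotoxic false antagonists, HepG2 hCAR/CYP2B6-2.2kb cells were treated 23 hr with 15-concentration compound series and 50 nM CITCO at 37 C/5% CO2; CellTiter-Fluor fluorescence was the measured end point.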
A general note: In qHTS, concentration-response curves come from the screen itself.

Experiment [3] in a line: qHTS RealTime-Glo MT Cell Viability Assay in HepG2 cells - 24 hour (AID 1224867). Note: nearly all actives have a fitted effect of over 50% in size. Note: potency is the fitted concentration of half-maximal effect. In outline: (§1)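 HepG2 cells (600/well) were dispensed with RealTime-Glo reagents, incubated 5 h at 37 °C, then treated with compounds in DMSO for up to 40 h. Nonlytic NanoLuc luminescence reflecting viable cells was read at each stated time point.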
Experiment [4] is described as follows: A CellTox Green Cytotoxicity Assay to monitor cytotoxicity in HepG2 cells - 24 hour (AID 1224878). For Cytotoxicity: % is set by controls: 0 for no effect and ±100 for the full control effect. Note: nearly all actives have a fitted effect of over 45% in size. Note: potency is the fitted concentration of half-maximal effect. In outline: (§2)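 Measurements at 0, 8, 16, 24, 32 and 40 h of treatment captured CellTox Green fluorescence in HepG2 cells that had been co-plated with reagent and preincubated 5 h at 37 C/5% CO2.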
A short description of experiment [5]: A CellTox Green Cytotoxicity Assay to monitor cytotoxicity in HepG2 cells - 40 hour (AID 1224879). Note: nearly all actives have a fitted effect of over 40% in size. Note: potency is the fitted concentration of half-maximal effect. In outline:
as §2

Experiment [6] in a line: A CellTox Green Cytotoxicity Assay to monitor cytotoxicity in HEK293 cells - 8 hour (AID 1224884). Note: nearly all actives have a fitted effect of over 35% in size. Note: potency is the fitted concentration of half-maximal effect. The method in brief: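 Tox21 screen in HEK293: membrane-impermeant cyanine dye fluoresces on binding dead-cell DNA; compound pinned 5 h post-seeding, plates held at 37 C, signal read repeatedly through 40 h.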
A short description of experiment [7]: qHTS RealTime-Glo MT Cell Viability Assay in HepG2 cells - 16 hour (AID 1224885). Note: nearly all actives have a fitted effect of over 50% in size. Note: potency is the fitted concentration of half-maximal effect. In outline:
as §1

Experiment [8] can be described thus: qHTS assay to identify small molecule agonists of the sonic hedgehog signaling (Shh) pathway - cell viability counter screen (AID 1259366). Note: nearly all actives have a fitted effect of over 50% in size. Note: potency is the fitted concentration of half-maximal effect. The method in brief:
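In quantitative high-throughput format, 3T3 Gli1-Luc cells were exposed to compounds for 24hr and multiplexed for viability using CellTiter-Fluor, incubated 1hr at 37C before the fluorescence read.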

The nature of experiment [9]: qHTS assay to identify small molecule antagonists of the sonic hedgehog signaling (Shh) pathway - cell viability counter screen (AID 1259367). Note: nearly all actives have a fitted effect of over 55% in size. Note: potency is the fitted concentration of half-maximal effect. In outline: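 Conditioned medium drove Shh signaling in 3T3 Gli1-Luc cells exposed to compounds at 37C and 5% CO2. Viability was determined from CellTiter-Fluor fluorescence, with reagent incubated 1 hr after 23 hr of treatment.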

Experiment [10] addresses Estrogen receptor (Homo sapiens) (UniProt P03372). The experiment is described as follows: qHTS assay to identify small molecule agonists of the estrogen receptor alpha (ER-alpha) signaling pathway in the presence of an antagonist (AID 1259383; calls by dose curve; note: top concentration of the series differs between compounds; % is set by controls: 0 for no effect and ±100 for the full control effect; nearly all actives have a fitted effect of over 15% in size). In outline:
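Quantitative HTS confirmation: compounds titrated at 15 concentrations onto estrogen-deprived VM7Luc4E2 cells carrying a four-ERE luciferase construct, with ICI-182,780 present at 10.0nM final. Signal is luminescence after 22hr exposure.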

The nature of experiment [11]: qHTS assay to identify small molecule agonists of the estrogen receptor alpha (ER-alpha) signaling pathway in the presence of an antagonist - cell viability counter screen (AID 1259386).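 Note: cells exposed to compounds for 22 h at 37 °C before the viability read; nearly all actives have a fitted effect of over 30% in size.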 Note: potency is the fitted concentration of half-maximal effect. In outline: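 The test measures whether compounds kill ER-alpha reporter cells (VM7Luc4E2) under antagonist co-treatment (ICI-182,780, 10.0nM). Fluorescence from CellTiter-Fluor is read after a 22hr exposure.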

A short description of experiment [12]: qHTS assay to identify small molecule agonists of the TGF-beta/Smad signaling pathway - cell viability counter screen (AID 1346829). Note: top concentration of the series differs between compounds; % is set by controls: 0 for no effect and ±100 for the full control effect; nearly all actives have a fitted effect of over 45% in size. In outline:
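SBE-bla HEK 293T cells plated overnight, compound exposure 5 hr at 37 C. Viability read in the same wells by CellTiter-Glo luminescence after 30 min at room temperature, following the beta-lactamase read.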

Experiment [13] has as its target Cytochrome P450 2C19 (Homo sapiens) (UniProt P33261). As to the kind of experiment: Cytochrome P450 Family 2 Subfamily C Member 19 (CYP2C19) small molecule antagonists: luciferase reporter qHTS assay (AID 1671197). Note: potency is the fitted concentration of half-maximal effect; nearly all actives have a fitted effect of over 65% in size. In outline:
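P450-Glo CYP2C19 system: enzyme-substrate mix with compound 10 min at room temperature, then NADPH regeneration solution, 1 h at 37C. Proluciferin-to-luciferin conversion detected by luminescence after 20 min with detection reagent; ketoconazole as positive control.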
A general note: A reporter such as luciferase makes a cellular process visible.

Experiment [14] addresses Cytochrome P450 2C9 (Homo sapiens) (UniProt P11712). As to the kind of experiment: Cytochrome P450 Family 2 Subfamily C Member 9 (CYP2C9) small molecule antagonists: luciferase reporter qHTS assay (AID 1671198). Note: nearly all actives have a fitted effect of over 50% in size. Note: potency is the fitted concentration of half-maximal effect. The method in brief:
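CYP2C9 activity was measured with a P450-Glo proluciferin substrate. Enzyme–substrate mix was held with compound for 10 min at room temperature, then NADPH regeneration solution was added for 1 h at 37C. Luciferin product was read as luminescence.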

For experiment [15], the target named is Luciferin 4-monooxygenase (Photinus pyralis) (UniProt P08659). As to the kind of experiment: qHTS assay to identify small molecule inhibitors of firefly luciferase (AID 1224835). Note: nearly all actives have a fitted effect of over 25% in size. Note: potency is the fitted concentration of half-maximal effect. The method in brief: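 Quantitative HTS format; KM concentrations of both substrates. Purified P. pyralis FLuc activity quantified from luminescence images.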
Luciferin 4-monooxygenase (Photinus pyralis), sequence (P08659 whole entry, looked up): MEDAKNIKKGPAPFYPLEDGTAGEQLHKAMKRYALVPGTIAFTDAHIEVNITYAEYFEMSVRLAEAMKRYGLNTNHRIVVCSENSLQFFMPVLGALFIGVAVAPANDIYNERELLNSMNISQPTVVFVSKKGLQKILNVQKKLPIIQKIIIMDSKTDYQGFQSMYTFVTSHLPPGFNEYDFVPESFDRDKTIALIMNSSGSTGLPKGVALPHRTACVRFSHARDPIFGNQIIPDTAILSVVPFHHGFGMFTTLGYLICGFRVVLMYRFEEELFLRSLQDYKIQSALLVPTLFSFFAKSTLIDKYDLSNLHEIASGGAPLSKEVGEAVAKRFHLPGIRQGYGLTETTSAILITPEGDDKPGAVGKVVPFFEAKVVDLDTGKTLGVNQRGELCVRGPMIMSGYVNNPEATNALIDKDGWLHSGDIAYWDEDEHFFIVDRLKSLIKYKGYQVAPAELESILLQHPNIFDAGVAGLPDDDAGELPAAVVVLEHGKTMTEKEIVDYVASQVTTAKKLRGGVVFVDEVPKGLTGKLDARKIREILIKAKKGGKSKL
Experiment [16] can be described thus: qHTS assay to identify small molecule antagonists of the TGF-beta/Smad signaling pathway - cell viability counter screen (AID 1346824). The method in brief:
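SBE-bla HEK 293T cells were plated overnight at 37 C, then given compounds in DMSO plus TGF-beta1 (added as 0.25 ng/mL solution) for 5 hr. After the bla read, CellTiter-Glo was added to the same wells and luminescence read after 30 min at room temperature.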

Experiment [17] has as its target Nuclear receptor subfamily 1 group I member 2 (Homo sapiens) (UniProt O75469). As to the kind of experiment: Human pregnane X receptor (PXR) small molecule agonists, qHTS assay (AID 1346982). For activation: % is set by controls: 0 for no effect and ±100 for the full control effect. Note: nearly all actives have a fitted effect of over 35% in size. Note: potency is the fitted concentration of half-maximal effect. The method in brief: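 Stable HepG2 line reporting PXR-mediated CYP3A4 expression via luciferase. Treatment: 24 hr with compounds in DMSO at 37 C. Detection: ONE-Glo luminescence.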

Experiment [18] is described as follows: qHTS assay to identify small molecule antagonists of the estrogen related receptor (ERR) signaling pathway from Tox21 library - cell viability counter screen (AID 1224834). Note: nearly all actives have a fitted effect of over 30% in size. Note: potency is the fitted concentration of half-maximal effect. In outline: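 Seeded ERR cells were rested 6 h at 37 C/5% CO2 before compounds, positive and negative controls or DMSO were added. Incubation continued for 17.5 h, and viability was then quantified by CellTiter-Fluor fluorescence.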

Experiment [19] can be described thus: qHTS RealTime-Glo MT Cell Viability Assay in HEK293 cells - 32 hour (AID 1224868). Note: nearly all actives have a fitted effect of over 50% in size. Note: potency is the fitted concentration of half-maximal effect. In outline: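 HEK293 cells seeded with NanoLuc/prosubstrate reagent, rested 5 h at 37 C, then dosed and kept at 37 C up to 40 h. Nonlytic real-time luminescence from viable cells read at 0, 8, 16, 24, 32 and 40 h.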
In experiment [20] the target is Retinoic acid receptor RXR-alpha (Homo sapiens) (UniProt P19793). The experiment is described as follows: qHTS assay to identify small molecule agonists of the RXR signaling pathway (AID 1159527; calls by dose curve; note: % is set by controls: 0 for no effect and ±100 for the full control effect; nearly all actives have a fitted effect of over 35% in size). The method in brief:
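Using 9-cis retinoic acid as the reference agonist, chemicals were tested in HEK 293T cells […] for 16 hr; substrate loading lasted 2 hr at room temperature.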

The structures appear in SMILES notation. Inconclusive results are not listed. Activity calls are given as the source filed them. Unless noted, calls come from the whole dose curve; as a rule, active = well fitted curve in the direction sought with a large enough effect in the repeat runs; inconclusive = weak or mixed curves; inactive = no such curve, though single readings can be large; an effect the other way counts as inactive or inconclusive.

Estrogen receptor (Homo sapiens), sequence (P03372 whole entry, looked up): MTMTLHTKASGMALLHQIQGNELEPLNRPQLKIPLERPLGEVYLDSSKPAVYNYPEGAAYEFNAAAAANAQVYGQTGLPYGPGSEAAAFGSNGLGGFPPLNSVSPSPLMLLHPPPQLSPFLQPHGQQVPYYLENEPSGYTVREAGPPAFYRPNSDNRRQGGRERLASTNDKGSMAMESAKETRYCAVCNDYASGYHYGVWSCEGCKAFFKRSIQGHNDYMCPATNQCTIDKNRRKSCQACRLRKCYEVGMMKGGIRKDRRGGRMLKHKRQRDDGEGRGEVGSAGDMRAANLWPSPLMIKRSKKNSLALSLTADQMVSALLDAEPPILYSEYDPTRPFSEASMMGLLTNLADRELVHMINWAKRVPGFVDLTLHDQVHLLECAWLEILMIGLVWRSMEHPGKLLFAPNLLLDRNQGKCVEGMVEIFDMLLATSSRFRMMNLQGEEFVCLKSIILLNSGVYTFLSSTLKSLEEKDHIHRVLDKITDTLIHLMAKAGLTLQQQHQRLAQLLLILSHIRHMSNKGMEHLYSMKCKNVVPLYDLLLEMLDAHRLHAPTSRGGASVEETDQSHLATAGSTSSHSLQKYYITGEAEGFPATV
Nuclear receptor subfamily 1 group I member 2 (Homo sapiens), sequence (O75469 whole entry, looked up): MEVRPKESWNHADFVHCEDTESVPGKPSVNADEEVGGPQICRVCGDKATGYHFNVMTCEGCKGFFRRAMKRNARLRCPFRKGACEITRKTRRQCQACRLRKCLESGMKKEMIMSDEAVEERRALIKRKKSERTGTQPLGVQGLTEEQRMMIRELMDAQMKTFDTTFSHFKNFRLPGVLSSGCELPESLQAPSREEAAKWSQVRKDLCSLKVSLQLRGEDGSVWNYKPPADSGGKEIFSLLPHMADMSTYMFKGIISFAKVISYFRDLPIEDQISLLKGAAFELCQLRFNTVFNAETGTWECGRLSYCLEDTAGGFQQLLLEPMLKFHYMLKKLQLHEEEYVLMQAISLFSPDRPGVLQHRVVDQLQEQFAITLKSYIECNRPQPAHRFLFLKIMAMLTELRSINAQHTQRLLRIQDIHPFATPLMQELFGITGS
Cytochrome P450 2C19 (Homo sapiens), sequence (P33261 whole entry, looked up): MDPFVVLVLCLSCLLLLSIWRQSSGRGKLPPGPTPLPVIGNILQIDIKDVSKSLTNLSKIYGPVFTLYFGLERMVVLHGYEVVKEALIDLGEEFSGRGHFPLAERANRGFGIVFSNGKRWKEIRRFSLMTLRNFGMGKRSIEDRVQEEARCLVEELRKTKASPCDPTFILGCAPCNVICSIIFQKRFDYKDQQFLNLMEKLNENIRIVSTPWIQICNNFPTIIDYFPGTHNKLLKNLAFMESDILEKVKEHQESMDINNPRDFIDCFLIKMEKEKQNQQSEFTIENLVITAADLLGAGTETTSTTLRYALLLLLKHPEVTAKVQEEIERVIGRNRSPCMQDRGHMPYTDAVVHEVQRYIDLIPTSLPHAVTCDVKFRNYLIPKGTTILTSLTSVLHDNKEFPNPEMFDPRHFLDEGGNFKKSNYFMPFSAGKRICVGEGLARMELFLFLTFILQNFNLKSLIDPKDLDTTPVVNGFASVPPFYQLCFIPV
Retinoic acid receptor RXR-alpha (Homo sapiens), sequence (P19793 whole entry, looked up): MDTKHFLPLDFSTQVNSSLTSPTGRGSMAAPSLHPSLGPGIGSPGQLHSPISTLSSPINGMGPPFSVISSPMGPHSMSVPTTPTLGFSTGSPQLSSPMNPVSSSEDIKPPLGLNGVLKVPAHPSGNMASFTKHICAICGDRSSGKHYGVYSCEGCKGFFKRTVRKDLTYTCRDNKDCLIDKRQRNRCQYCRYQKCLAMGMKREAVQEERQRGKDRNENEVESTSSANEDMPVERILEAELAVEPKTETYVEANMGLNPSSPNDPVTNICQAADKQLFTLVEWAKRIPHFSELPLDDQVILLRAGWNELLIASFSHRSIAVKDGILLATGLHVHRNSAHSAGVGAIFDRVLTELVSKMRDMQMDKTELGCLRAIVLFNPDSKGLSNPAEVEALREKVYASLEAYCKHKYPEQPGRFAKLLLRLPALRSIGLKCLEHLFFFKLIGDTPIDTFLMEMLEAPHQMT
Cytochrome P450 2C9 (Homo sapiens), sequence (P11712 whole entry, looked up): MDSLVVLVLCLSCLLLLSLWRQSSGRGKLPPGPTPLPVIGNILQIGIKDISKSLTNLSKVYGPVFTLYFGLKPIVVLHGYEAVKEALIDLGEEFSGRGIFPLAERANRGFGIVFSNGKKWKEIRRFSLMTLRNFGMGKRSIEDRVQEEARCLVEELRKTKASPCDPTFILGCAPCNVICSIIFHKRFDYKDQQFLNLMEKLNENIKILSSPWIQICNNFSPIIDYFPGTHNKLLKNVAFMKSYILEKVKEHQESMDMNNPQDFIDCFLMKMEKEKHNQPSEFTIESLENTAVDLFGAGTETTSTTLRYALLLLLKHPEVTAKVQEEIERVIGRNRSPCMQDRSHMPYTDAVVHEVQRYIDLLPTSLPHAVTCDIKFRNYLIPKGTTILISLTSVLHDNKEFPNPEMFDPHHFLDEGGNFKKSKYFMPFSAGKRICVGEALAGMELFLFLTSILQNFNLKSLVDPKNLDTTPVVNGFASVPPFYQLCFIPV

With `OC(Cc1ccccc1Cl)(Cn1[nH]cnc1=S)C1(Cl)CC1` (stereo not drawn), the Potency entry in [1], in experiment [2], in experiment [3], in experiment [4], in experiment [5] and in [6] was “inactive” each time. For the same molecule, the Potency result in experiment [7], in experiment [8], in experiment [9] and in experiment [11] was “inactive” throughout. In addition, the outcome in experiment [10] and in experiment [12] was inactive. For the same molecule, the Potency in experiment [13] is 1.26 µM (active); in experiment [14] it was 0.894 µM (active).
On to `ClC1=C(Cl)[C@]2(Cl)[C@@H]3[C@@H](Cl)[C@H]4O[C@H]4[C@@H]3C1(Cl)C2(Cl)Cl`, for which the Potency result in experiment [15], in experiment [1], in experiment [2], in [8], in [9] and in experiment [11] was “inactive” in each case. Moreover, in experiment [16], the Potency result was “inactive”. Moreover, the result in experiment [10] and in experiment [12] was inactive. The Potency is 30.6 µM (active) in [17] and 39.9 µM (active) in [14].
For `Nc1ccc([N+](=O)[O-])cc1`, the Potency was 15.4 µM (active) in experiment [18]; 30.6 µM (active) in experiment [2]; 38.9 µM (active) in experiment [19]; 43.6 µM (active) in experiment [4]; 43.6 µM (active) in [5]; 30.6 µM (active) in experiment [8]. The Potency in experiment [11] was 27.3 µM (active); in experiment [17], 61.1 µM (active); in experiment [13], 3.56 µM (active); in experiment [14], 25.2 µM (active). Moreover, the Potency entry in experiment [3], in [7] and in experiment [16] was “inactive” in each case. Besides, the result in [12] was inactive.
Turning to `CCCCC(CC)COC(=O)c1ccc(C(=O)OCC(CC)CCCC)cc1` (stereo not drawn), the Potency result in experiment [20] is “inactive”.
Still for that read-out and setting: under `CCCCC(CC)COC(=O)CCCCC(=O)OCC(CC)CCCC` (stereo not drawn) stands “inactive”.
The same measure, in the same setting: under `COCCOC(=O)c1ccccc1C(=O)OCCOC` stands “inactive”.
Consider `Cc1nnc2n1-c1sc(CCc3ccc(CC(C)C)cc3)cc1C(c1ccccc1Cl)=NC2C` (stereo not drawn), for which the Potency in experiment [18] is 26.6 µM (active); in experiment [19], 9.52 µM (active); in [17], 4.22 µM (active); in experiment [14], 27.5 µM (active). Besides, the Potency entry in experiment [15], in [6] and in experiment [9] was “inactive” in each case. In addition, the result in experiment [10] was inactive.
`Cc1ccc(N(SC(F)(Cl)Cl)S(=O)(=O)N(C)C)cc1`: the Potency is 30.6 µM (active) in experiment [18]; 44.8 µM (active) in experiment [15]; 30.6 µM (active) in [1]; 24.3 µM (active) in experiment [2]; 11 µM (active) in experiment [3]; 5.49 µM (active) in experiment [19]. Moreover, the Potency in experiment [4] is 11 µM (active); in [5], 6.92 µM (active); in experiment [6], 21.9 µM (active); in experiment [7], 15.5 µM (active); in experiment [8] it was 4.86 µM (active); in [9], 17.2 µM (active). Besides, the Potency in experiment [13] was 10 µM (active); in experiment [14], 5.64 µM (active). In addition, the Potency result in [11], in experiment [16] and in [17] was “inactive” throughout. In [12], the outcome was inactive.
On to `CNC(=O)Oc1cc(C)c(SC)c(C)c1`, for which the Potency result in experiment [20], in experiment [18], in [1], in experiment [2], in experiment [3] and in experiment [4] was “inactive” each time. Also, the Potency result in experiment [5], in experiment [6], in experiment [7], in experiment [8], in experiment [9] and in [11] was “inactive” throughout. Moreover, in [16], the Potency result is “inactive”. In addition, the result in [10] and in experiment [12] was inactive. The Potency in experiment [17] was 61.1 µM (active); in experiment [13] it was 56.4 µM (active).
Consider `ClC1=C(Cl)C(Cl)(Cl)C(Cl)=C1Cl`, for which the Potency entry in [20] was “inactive”.
`Brc1c2ccccc2c(Br)c2ccccc12`: the activation in experiment [20] was 1.52% [at 6.98 µM] (inactive).
Regarding `N#Cc1cc([N+](=O)[O-])ccc1N`, the Potency entry in [15], in [3], in experiment [19], in experiment [4], in experiment [5] and in [6] was “inactive” throughout. In addition, the Potency entry in [7], in experiment [17] and in [14] was “inactive” each time. The outcome in [10] and in [12] was inactive.

Source of the values: PubChem BioAssay (Tox21).
